Results: PubChem BioAssay (Tox21)
Results filed as inconclusive are left out. Active and inactive are the calls of the source. Unless noted, calls follow the shape of the dose curve; as a rule, active = well fitted curve in the direction sought with a large enough effect in the repeat runs; inconclusive = weak or mixed curves; inactive = no such curve, though single readings can be large; an effect the other way counts as inactive or inconclusive.

Columns and labels:
[1] = A CellTox Green Cytotoxicity Assay to monitor cytotoxicity in HEK293 cells - 32 hour (AID 1224881); also: nearly all actives have a fitted effect of over 40% in size
Procedure, shortened: (§1)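 Fluorescence intensity, read at 0, 8, 16, 24, 32 and 40 h of compound treatment, reflected dye binding to DNA of dead HEK293 cells; compounds (23 nL, DMSO) were added 5 h after plating cells with reagent.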

[2] = A CellTox Green Cytotoxicity Assay to monitor cytotoxicity in HepG2 cells - 0 hour (AID 1224882); also: nearly all actives have a fitted effect of over 35% in size
Procedure, shortened: (§2)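 Using 1536-well format, dye-containing HepG2 suspension was seeded, allowed 5 h at 37 C/5% CO2, dosed by pintool with compounds, positive and negative controls, and imaged for fluorescence across 40 h.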

[3] = A CellTox Green Cytotoxicity Assay to monitor cytotoxicity in HepG2 cells - 32 hour (AID 1224883); also: nearly all actives have a fitted effect of over 50% in size
Procedure, shortened: as §2

[4] = A CellTox Green Cytotoxicity Assay to monitor cytotoxicity in HEK293 cells - 8 hour (AID 1224884); also: nearly all actives have a fitted effect of over 35% in size
Procedure, shortened: as §1

[5] = qHTS RealTime-Glo MT Cell Viability Assay in HepG2 cells - 16 hour (AID 1224885); also: nearly all actives have a fitted effect of over 50% in size
Procedure, shortened: (§3)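 HepG2 cells were seeded at 600 cells/well together with NanoLuc luciferase and a cell-permeant prosubstrate, preincubated 5 h at 37 C/5% CO2, then pin-dosed with compounds in DMSO. Nonlytic luminescence from viable cells was read at each time point.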

[6] = qHTS RealTime-Glo MT Cell Viability Assay in HEK293 cells - 24 hour (AID 1224886); also: top concentration of the series differs between compounds; nearly all actives have a fitted effect of over 50% in size
Procedure, shortened: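 HEK293 cells were seeded at 600 cells/well together with NanoLuc luciferase and cell-permeant prosubstrate, preincubated 5 h at 37 C/5% CO2, then given compound in DMSO by pintool. Luminescence from viable-cell prosubstrate reduction was read repeatedly over 40 h.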

[7] = qHTS RealTime-Glo MT Cell Viability Assay in HEK293 cells - 8 hour (AID 1224887); also: top concentration of the series differs between compounds; nearly all actives have a fitted effect of over 50% in size
Procedure, shortened: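 Viable HEK293 cells reduce a cell-permeant prosubstrate; the product diffuses out and is consumed by NanoLuc in the medium to give light. Compounds went in after a 5 h incubation and plates were read over the treatment course.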

[8] = A CellTox Green Cytotoxicity Assay to monitor cytotoxicity in HEK293 cells - 16 hour (AID 1224888); also: nearly all actives have a fitted effect of over 35% in size
Procedure, shortened: as §1

[9] = qHTS RealTime-Glo MT Cell Viability Assay in HepG2 cells - 0 hour (AID 1224889); also: nearly all actives have a fitted effect of over 50% in size
Procedure, shortened: as §3

[10] = A CellTox Green Cytotoxicity Assay to monitor cytotoxicity in HepG2 cells - 8 hour (AID 1224890); also: nearly all actives have a fitted effect of over 45% in size
Procedure, shortened: as §2

[11] = qHTS assay to identify small molecule antagonists of the estrogen receptor alpha (ER-alpha) signaling pathway using the BG1 cell line in the presence of 0.1 nM 17-beta-estradiol - cell viability counter screen (AID 1259241); also: nearly all actives have a fitted effect of over 40% in size
Procedure, shortened: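 Cytotoxicity counter-screen: live-cell protease activity measured by fluorescence (30 min reagent step) in the same wells. Cells were VM7Luc4E2 with endogenous ER-alpha and ERE-driven luciferase, treated 22 hr at 37C alongside 0.1 nM 17beta-estradiol final.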

[12] = qHTS assay to identify small molecule antagonists of the androgen receptor (AR) signaling pathway using the MDA cell line in the presence of 0.5 nM R1881 - cell viability counter screen (AID 1259242); also: nearly all actives have a fitted effect of over 45% in size
Procedure, shortened: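 Viability of MDA-kb2 cells was multiplexed with the luciferase AR readout; after 16 hr with compounds and R1881 at 0.5 nM final, CellTiter-Fluor fluorescence was recorded.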

[13] = biological target: Estrogen receptor (Homo sapiens) (UniProt P03372); assay: qHTS assay to identify small molecule antagonists of the estrogen receptor alpha (ER-alpha) signaling pathway using the BG1 cell line in the presence of 0.1 nM 17-beta-estradiol (AID 1259244); also: nearly all actives have a fitted effect of over 50% in size
Sequence of Estrogen receptor (Homo sapiens) (P03372 whole entry, looked up): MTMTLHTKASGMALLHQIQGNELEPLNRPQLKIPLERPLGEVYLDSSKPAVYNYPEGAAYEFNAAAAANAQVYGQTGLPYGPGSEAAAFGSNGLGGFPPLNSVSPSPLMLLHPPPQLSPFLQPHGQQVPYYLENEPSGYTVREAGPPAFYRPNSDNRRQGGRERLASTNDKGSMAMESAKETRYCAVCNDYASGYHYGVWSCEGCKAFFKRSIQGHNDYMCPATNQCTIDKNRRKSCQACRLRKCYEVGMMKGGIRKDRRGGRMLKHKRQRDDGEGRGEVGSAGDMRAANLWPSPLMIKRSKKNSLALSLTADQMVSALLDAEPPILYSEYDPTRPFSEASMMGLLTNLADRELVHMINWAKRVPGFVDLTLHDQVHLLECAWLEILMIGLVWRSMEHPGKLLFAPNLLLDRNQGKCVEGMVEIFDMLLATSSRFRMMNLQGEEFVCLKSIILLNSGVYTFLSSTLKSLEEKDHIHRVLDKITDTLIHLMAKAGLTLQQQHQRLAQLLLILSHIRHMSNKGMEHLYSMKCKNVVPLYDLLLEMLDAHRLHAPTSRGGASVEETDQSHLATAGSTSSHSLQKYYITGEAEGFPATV
Procedure, shortened: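 Estradiol at 0.1 nM (final) stimulates the endogenous ER-alpha of VM7Luc4E2 cells carrying an ERE-driven luciferase; compounds are co-incubated 22 h at 37C and luciferase output quantified by luminescence.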

[14] = qHTS assay to identify small molecule phospholipidosis (PLD) inducers (AID 1259344; active = well fitted curve in the direction sought with a large enough effect; an effect the other way counts as inactive or inconclusive)
Procedure, shortened: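 HepG2 cells, 900/well, treated with compound plus LipidTOX Red for 24 h at 37 C; amiodarone positive and DMSO negative controls. Fixed with paraformaldehyde/Hoechst, then high-content imaging scored LipidTOX pit count and integrated intensity per well and per cell.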

[15] = qHTS assay to identify small molecule HDAC inhibitors (AID 1259364);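 also: wild-type HCT-116 cells with endogenous class I/II HDAC activity; top concentration of the series differs between compounds; nearly all actives have a fitted effect of over 45% in size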
Procedure, shortened: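 Read-out: luminescence of HDAC-Glo I/II reagent, 30 min RT, reflecting class I/II deacetylase activity in whole HCT-116 cells pre-exposed 2 h to DMSO-dissolved compounds.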

[16] = qHTS assay to identify small molecule HDAC inhibitors - cell viability counter screen (AID 1259365)
Procedure, shortened: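 CellTiter-Glo luminescence (30 min, room temperature) reported viability after a 2 h compound exposure at 37 C. Cells: wild-type HCT-116, 1,500 per well, seeded the night before.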

[17] = qHTS assay to identify small molecule agonists of the sonic hedgehog signaling (Shh) pathway - cell viability counter screen (AID 1259366); also: nearly all actives have a fitted effect of over 50% in size
Procedure, shortened: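 Cytotoxicity counter screen: CellTiter-Fluor reagent added after 23 h compound exposure, then 1 h at 37C and fluorescence read. Cells were 3T3 Gli1-Luc, seeded 2,000 per well and dosed 4 h post-plating.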

[18] = qHTS assay to identify small molecule antagonists of the sonic hedgehog signaling (Shh) pathway - cell viability counter screen (AID 1259367); also: nearly all actives have a fitted effect of over 55% in size
Procedure, shortened: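 NIH/3T3-derived Gli1-Luc reporter cells, 2,000/well, plated 4 hr before compound addition, then stimulated with conditioned medium for 24 hr at 37C. Viability measured in the same wells by CellTiter-Fluor fluorescence, reagent added at 23 hr for 1 hr.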

[19] = qHTS assay to identify small molecule agonists of the sonic hedgehog signaling (Shh) pathway (AID 1259368; calls by dose curve;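 also: NIH/3T3-derived 3T3Gli1-Luc cells carrying a stable Gli1-driven firefly luciferase reporter; series mostly up to about 92 µM; nearly all actives have a fitted effect of over 15% in size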)
Procedure, shortened: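 A Gli1 transcriptional response element controlled firefly luciferase in 3T3Gli1-Luc cells. Compounds and a positive control were added 4 hr after plating, and cells were incubated a further 24 hr at 37 C before luminescence detection.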

[20] = biological target: Androgen receptor (Homo sapiens) (UniProt P10275); assay: qHTS assay to identify small molecule antagonists of the androgen receptor (AR) signaling pathway using the MDA cell line in the presence of 0.5 nM R1881 (AID 1259243); also: nearly all actives have a fitted effect of over 50% in size
Sequence of Androgen receptor (Homo sapiens) (P10275 whole entry, looked up): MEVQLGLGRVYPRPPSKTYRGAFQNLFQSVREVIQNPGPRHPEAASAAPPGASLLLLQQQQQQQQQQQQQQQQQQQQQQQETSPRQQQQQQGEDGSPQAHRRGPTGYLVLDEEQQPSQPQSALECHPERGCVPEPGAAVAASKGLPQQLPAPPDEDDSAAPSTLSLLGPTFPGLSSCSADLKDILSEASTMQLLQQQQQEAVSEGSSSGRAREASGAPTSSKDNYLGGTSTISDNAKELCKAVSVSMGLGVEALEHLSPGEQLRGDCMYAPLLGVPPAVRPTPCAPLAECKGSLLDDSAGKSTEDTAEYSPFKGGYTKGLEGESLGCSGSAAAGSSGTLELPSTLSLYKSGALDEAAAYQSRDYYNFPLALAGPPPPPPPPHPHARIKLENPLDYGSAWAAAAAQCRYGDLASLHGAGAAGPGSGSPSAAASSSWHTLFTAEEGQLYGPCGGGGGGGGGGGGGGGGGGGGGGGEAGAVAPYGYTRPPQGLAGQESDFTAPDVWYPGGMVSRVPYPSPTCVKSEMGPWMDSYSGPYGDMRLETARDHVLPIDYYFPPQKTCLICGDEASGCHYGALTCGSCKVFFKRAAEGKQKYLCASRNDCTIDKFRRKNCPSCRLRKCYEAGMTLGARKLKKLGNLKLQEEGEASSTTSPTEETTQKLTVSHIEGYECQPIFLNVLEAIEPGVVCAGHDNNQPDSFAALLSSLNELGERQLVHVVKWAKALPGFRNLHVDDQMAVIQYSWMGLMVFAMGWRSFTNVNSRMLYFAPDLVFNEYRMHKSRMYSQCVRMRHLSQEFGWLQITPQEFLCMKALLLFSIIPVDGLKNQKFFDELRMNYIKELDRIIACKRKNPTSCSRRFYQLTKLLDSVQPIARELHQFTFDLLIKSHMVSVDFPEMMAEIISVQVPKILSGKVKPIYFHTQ
Procedure, shortened: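 Reporter cells cultured without CO2 receive test chemicals, then 0.5 nM R1881 final; after 16 hr at 37C, ONE-Glo is added and light output recorded.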
% is scaled to controls: 0 for no effect and ±100 for the full control effect.

Cc1ccc(C(=O)C(C)CN2CCCCC2)cc1 (configuration not stated)
inactive: Potency [1] | Potency [2] | Potency [3] | Potency [4] | Potency [5] | Potency [6] | Potency [7] | Potency [8] | Potency [9] | Potency [10] | Potency [11] | Potency [12] | Potency [13] | Potency [14] | Potency [15] | outcome [16] | Potency [17] | Potency [18] | outcome [19]

Nc1ccc(C(=O)N2CC3CC(CN(Cc4ccccc4)C3)C2)cc1
inactive: Potency [1] | Potency [2] | Potency [3] | Potency [4] | Potency [5] | Potency [6] | Potency [7] | Potency [8] | Potency [9] | Potency [10] | Potency [11] | Potency [12] | Potency [13] | Potency [15] | outcome [16] | Potency [17] | Potency [18] | outcome [19]

SC1CCCC1
inactive: Potency [1] | Potency [2] | Potency [3] | Potency [4] | Potency [5] | Potency [6] | Potency [7] | Potency [8] | Potency [9] | Potency [10] | Potency [11] | Potency [12] | Potency [13] | Potency [15] | outcome [16] | Potency [17] | Potency [18] | outcome [19]

NC1CCN(c2nc3c(cc2F)c(=O)c(C(=O)O)cn3-c2ccc(F)cc2F)C1 (configuration not stated)
inactive: Potency [1] | Potency [2] | Potency [3] | Potency [4] | Potency [5] | Potency [6] | Potency [7] | Potency [8] | Potency [9] | Potency [10] | Potency [11] | Potency [12] | Potency [13] | Potency [14] | Potency [15] | Potency [17] | Potency [18] | outcome [19]

NCCCN(CCO)CCO
inactive: Potency [1] | Potency [2] | Potency [3] | Potency [4] | Potency [5] | Potency [6] | Potency [7] | Potency [8] | Potency [9] | Potency [10] | Potency [11] | Potency [12] | Potency [20] | Potency [13] | Potency [15] | outcome [16] | Potency [17] | Potency [18] | outcome [19]

CCCCCOC(=O)COc1cc(N2C(=O)C3=C(CCCC3)C2=O)c(F)cc1Cl
inactive: Potency [1] | Potency [2] | Potency [3] | Potency [4] | Potency [5] | Potency [6] | Potency [7] | Potency [8] | Potency [9] | Potency [10] | Potency [11] | Potency [12] | Potency [13] | Potency [15] | outcome [16] | Potency [17] | Potency [18] | outcome [19]

COc1ccc2[nH]c(S(=O)Cc3ncc(C)c(OC)c3C)nc2n1 (configuration not stated)
inactive: Potency [1] | Potency [2] | Potency [3] | Potency [4] | Potency [5] | Potency [6] | Potency [7] | Potency [8] | Potency [9] | Potency [10] | Potency [11] | Potency [12] | Potency [13] | Potency [14] | Potency [15] | Potency [17] | Potency [18] | outcome [19]

Cc1c(Cn2ccnc2)c2ccccc2n1CCC(=O)O
inactive: Potency [1] | Potency [2] | Potency [3] | Potency [4] | Potency [5] | Potency [6] | Potency [7] | Potency [8] | Potency [9] | Potency [10] | Potency [11] | Potency [12] | Potency [14] | Potency [15] | Potency [18] | outcome [19]

Cc1ccccc1N=Nc1ccc(N=Nc2c(O)ccc3ccccc23)c(C)c1
inactive: Potency [1] | Potency [2] | Potency [3] | Potency [4] | Potency [5] | Potency [6] | Potency [7] | Potency [8] | Potency [9] | Potency [10] | Potency [11] | Potency [12] | Potency [13] | Potency [14] | Potency [15] | outcome [16] | Potency [17] | Potency [18] | outcome [19]

CCN(CCO)CCCC(C)Nc1ccnc2cc(Cl)ccc12 (configuration not stated)
inactive: cytotoxicity increase [1] -1.54% [at 6.97 µM] | cytotoxicity [2] 10% [at 6.97 µM] | cytotoxicity increase [3] 10.8% [at 6.97 µM] | cytotoxicity increase [4] 0.302% [at 6.97 µM] | activity change, negative = cytotoxic [5] 4.27% [at 6.97 µM] | activity change, negative = cytotoxicity [6] -0.518% [at 6.97 µM] | activity change, negative = cytotoxicity [7] 0.498% [at 6.97 µM] | activity change [8] -1.57% [at 6.97 µM, stronger effect = higher value] | activity change, negative = cytotoxicity [9] 5.1% [at 6.97 µM] | cytotoxicity increase [10] 17.5% [at 6.97 µM] | activity change, negative = cytotoxicity [11] -6.05% [at 8.39 µM] | viability change, negative = cytotoxic [12] -0.563% [at 8.39 µM] | Potency [14] | activity change, negative = inhibition [15] 16.3% [at 8.39 µM] | activity change, negative = cytotoxicity [16] 0.62% [at 8.39 µM] | viability change, negative = cytotoxic [18] 1.32% [at 8.39 µM] | activity change [19] 0.0324% [at 8.39 µM]

CC1=CCC(C(C)C)C=C1 (configuration not stated)
inactive: Potency [1] | Potency [2] | Potency [3] | Potency [4] | Potency [5] | Potency [6] | Potency [7] | Potency [8] | Potency [9] | Potency [10] | Potency [11] | Potency [12] | Potency [13] | Potency [15] | outcome [16] | Potency [18] | outcome [19]

CCCCCCCCCC(=O)OCC
inactive: Potency [1] | Potency [2] | Potency [3] | Potency [4] | Potency [5] | Potency [6] | Potency [7] | Potency [8] | Potency [9] | Potency [10] | Potency [11] | Potency [12] | Potency [15] | outcome [16] | Potency [17] | Potency [18] | outcome [19]

CCCC(=O)OCC
inactive: Potency [1] | Potency [2] | Potency [3] | Potency [4] | Potency [5] | Potency [6] | Potency [7] | Potency [8] | Potency [9] | Potency [10] | Potency [11] | Potency [12] | Potency [13] | Potency [15] | outcome [16] | Potency [17] | Potency [18] | outcome [19]

CCN(CC)C(C)=O
inactive: Potency [1] | Potency [2] | Potency [3] | Potency [4] | Potency [5] | Potency [6] | Potency [7] | Potency [8] | Potency [9] | Potency [10] | Potency [11] | Potency [12] | Potency [15] | outcome [16] | Potency [17] | Potency [18] | outcome [19]

COc1ccccc1OC(=O)Oc1ccccc1OC
inactive: Potency [1] | Potency [2] | Potency [3] | Potency [4] | Potency [5] | Potency [6] | Potency [7] | Potency [8] | Potency [9] | Potency [10] | Potency [11] | Potency [12] | Potency [14] | Potency [15] | outcome [16] | Potency [17] | Potency [18] | outcome [19]
